Source: PubChem BioAssay (National Center for Advancing Translational Sciences (NCATS))
D1 antag – Antagonist of Human D 1 Dopamine Receptor: qHTS; D(1A) dopamine receptor (Homo sapiens), P21728; HEK293 TREx D1 cells, calcium flux, dopamine EC80; hits give low values; activity change, negative = inhibition, % at 10 µM; 360,000 compounds, 3.2% hits; in the data active = activity change below about -30%; note: % is set by controls: 0 for no effect and ±100 for the full control effect
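HEK293 T-REx cells expressing inducible, force-coupled D1 receptor; no-wash Ca dye, 30–90 min RT. Cmpd → 180 s read at 1 Hz → EC80 DA → 180 s read.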
TRHR ag – qHTS for Small Molecule Agonists and Allosteric Enhancers of Human TRH Receptor: Primary Screen for Agonists. TRHR cells, calcium flux fluo-8, FDSS agonist mode. activation, % at 2 µM. 360,000 compounds, 0.18% hits. AID 493084, 2011; note: 0% is about no effect
Target sequence (P34981 whole entry, looked up): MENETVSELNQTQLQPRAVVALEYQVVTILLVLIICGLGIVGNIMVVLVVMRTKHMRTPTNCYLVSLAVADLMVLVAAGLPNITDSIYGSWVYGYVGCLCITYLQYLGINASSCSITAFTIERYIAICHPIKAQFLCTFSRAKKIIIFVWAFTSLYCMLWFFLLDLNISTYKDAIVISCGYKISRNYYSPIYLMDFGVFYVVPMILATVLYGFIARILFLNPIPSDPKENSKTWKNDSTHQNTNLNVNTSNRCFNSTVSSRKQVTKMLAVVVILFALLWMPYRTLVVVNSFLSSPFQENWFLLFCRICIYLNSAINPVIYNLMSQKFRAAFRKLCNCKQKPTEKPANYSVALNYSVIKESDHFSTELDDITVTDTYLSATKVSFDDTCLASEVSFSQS
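TRHR-expressing cells loaded with fluo-8 calcium dye; 23 nL library compound pin-transferred, kinetic FDSS fluorescence (Ex 480/Em 530) recorded about 180 s for agonist-induced calcium release, before a 10 nM TRH EC20 addition for potentiator mode.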
TRHR PAM – qHTS for Small Molecule Agonists and Allosteric Enhancers of Human TRH Receptor: Primary Screen for Enhancers. TRHR cells, fluo-8 calcium fluorescence, EC20 TRH enhancement. enhancement, % at 2 µM. 360,000 compounds, 0.66% hits. AID 493056, 2011; in the data active = enhancement above about 30%; note: 0% is about no effect
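Enhancer read-out: after compound pinning and an initial kinetic agonist-mode read, an EC20 of TRH (10 nM final) was injected and fluo-8 calcium signal (Ex 480/Em 530) followed at 1 s/cycle for 100 cycles in TRHR-expressing cells.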
D1 PAM – Potentiators of Human D1 Dopamine Receptor: qHTS. HEK293 TREx D1 cells, calcium flux, dopamine EC20 potentiation. potentiation, % at 10 µM. D(1A) dopamine receptor (Homo sapiens), P21728. 360,000 compounds, 0.036% hits; in the data active = potentiation above about 30%; note: 0% is about no effect
D1 ag – Allosteric Agonists of the Human D1 Dopamine Receptor: qHTS; D(1A) dopamine receptor (Homo sapiens), P21728; HEK293 T-REx D1 cells, calcium flux, agonist mode; activation, % at 2 µM; 360,000 compounds, 1% hits; AID 504660, 2011; note: 0% is about no effect
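Inducible HEK293 T-REx D1 cells, force-coupled to calcium signalling, were plated at 4000 cells/well with tetracycline and held overnight at 30 C. After no-wash calcium dye loading, compound-evoked calcium rise over 180 s flagged agonists.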
An asterisk follows results filed as active. Most compounds without a hit are left out; they make up all but 4.7% or so of the library. Cut-off read from the data, not from the text of the source, unless noted: active = activation above about 30%; inactive = the rest.

SMILES | D1 antag | TRHR ag | TRHR PAM | D1 PAM | D1 ag
CCN(CC)S(=O)(=O)c1cccc(NC(=O)COC(=O)/C=C/c2cccs2)c1 | -30.7* | 0.4 | -2.4 | -4.7 | 19.4
COC(=O)c1ccc(NC(=S)NCCc2ccccc2)cc1 | -10.1 | 0.3 | 2.7 | -8.4 | 11.9
Cc1ccc2c(c1)C(c1ccc(F)cc1)N(C(=O)c1ccc(S(=O)(=O)N3CCCCC3)cc1)CC(=O)N2 (centres undefined) | 0.3 | 1.0 | -3.6 | 1.8 | 6.1
COc1cccc(N2CCN(C(=O)c3cnn(-c4ccc(C)cc4C)c3C3CCN(C(=O)OC(C)(C)C)CC3)CC2)c1 | -7.5 | -0.6 | -12.9 | -0.9 | 1.1
CCS(=O)(=O)c1ncc(Cl)c(C(=O)N2CCN(c3cccc(Cl)c3)CC2)n1 | -30.6* | 1.6 | -13.7 | -4.2 | 4.7
Cc1cc(=O)[nH]c2ccc(S(=O)(=O)NC3CCCCC3)cc12 | 13.5 | 0.0 | -3.5 | -2.5 | 2.8
Cc1ccc(S(=O)(=O)NCC(=O)OCCOc2cccc(Cl)c2)cc1 | -4.7 | 0.7 | 4.1 | 39.9* | 4.0
COC(=O)N/N=C/c1cccs1 | -31.6* | 0.6 | -0.4 | -4.0 | 1.4
O=C(O)CCN1CCOCC1 | -67.2* | 0.5 | 2.1 | -2.4 | 1.1
COc1ccc(Cl)cc1-n1nnc(-c2nc(-c3ccccc3)no2)c1C | -56.6* | 0.1 | -19.5 | -0.7 | 1.6
CN1/C(=C\C(=O)c2cccc(S(=O)(=O)N3CCCCC3)c2)C(C)(C)c2ccccc21 | -4.5 | 0.5 | 30.2* | -6.6 | 1.4
CC(NC(=O)c1ccco1)c1nc(-c2ccc(Cl)cc2)no1 (centres undefined) | -2.2 | 0.2 | 9.5 | -7.2 | 9.2
O=CN1CCCN(Cc2nc(Cc3ccccc3F)no2)CC1 | 0.3 | 0.2 | -6.1 | -4.2 | 4.4
O=C(Nc1ccc(Cl)cc1)N1CCN(C(=O)C2CCCO2)CC1 (centres undefined) | -19.8 | 0.1 | -4.4 | -2.7 | 1.1
COCCN1CCN(Cc2cn(C)nc2-c2cccc(Cl)c2)CC1 | 4.9 | 0.0 | -1.9 | -5.0 | -0.4
CCOC(=O)CN(C(=O)CSc1nnc(C)n1-c1ccccc1)c1cccc([N+](=O)[O-])c1 | -4.6 | -0.7 | 5.2 | -2.6 | 0.8
Cc1ccccc1C(=O)Nc1cc(S(=O)(=O)N2CCCCC2)ccc1N1CCN(C)CC1 | 5.4 | 0.4 | -1.1 | -1.8 | 5.4
Nc1nc(Nc2ccccc2F)sc1C(=O)c1ccccc1 | 7.4 | -2.8 | 21.6 | 6.1 | 34.5*
Cc1ccc(C)c(-c2nnc(NC(=O)c3ccc4c(c3)OCCO4)o2)c1 | -37.3* | -0.2 | -3.6 | -1.9 | 8.4
FC(F)(F)c1ccccc1-n1ccnc1 | 4.3 | 0.0 | 2.2 | -0.9 | -2.3
COC(=O)c1ccc(NC(=O)CC2Nc3cc(C)c(C)cc3NC2=O)cc1 (centres undefined) | -14.9 | 3.3 | -1.4 | -1.9 | 12.7
CC(C)C(C(=O)OCC(=O)c1cccc([N+](=O)[O-])c1)N1C(=O)[C@@H]2[C@H]3CC[C@H](C3)[C@@H]2C1=O (some centres undefined) | -32.8* | 0.1 | -4.2 | 1.9 | 1.7
CN(Cc1nc2ccccc2c(=O)[nH]1)C(=O)c1ccccc1OCc1ccc(Cl)cc1 | -31.9* | 0.9 | 5.0 | -0.8 | 1.0
Cc1ccc2c(c1)-c1c(c(C(=O)N3CCN(c4cc(C)ccc4C)CC3)nn1C)CS2 | 6.3 | 3.6 | 6.6 | -0.5 | 0.4
CN1CCc2c(sc(NC(=O)CSc3ccccc3)c2-c2nc3ccccc3s2)C1 | -54.5* | 115.2* | -19.1 | -1.9 | 399.6*
SMILES | D1 antag | TRHR ag | TRHR PAM | D1 PAM | D1 ag
CCCOc1ccc(/C=C/C(=O)Nc2sc3c(c2C(=O)OCC)CCC(C)C3)cc1OC (centres undefined) | 2.2 | -0.5 | 4.3 | -1.1 | -0.7
Cc1ccc(Cn2c(C(=O)O)c(CNC3CCCCCC3)c3ccc(C)cc32)cc1 | 17.9 | 0.1 | -3.8 | -3.9 | 0.5
Cc1ccccc1OCc1nc2ccccc2c(=O)n1/N=C/c1cccc([N+](=O)[O-])c1 | -32.0* | 0.1 | 8.3 | -4.0 | 3.0
O=C(COc1ccccc1[N+](=O)[O-])OC1CCS(=O)(=O)C1 (centres undefined) | -78.5* | 0.1 | -26.9 | -6.6 | 0.4
Cc1cc2c(C)nc(-c3ccccc3)nc2o1 | -50.0* | 0.0 | 0.1 | -6.4 | -0.4
Cc1ccc(C)c2sc(NC(=O)CN3C(=O)CCC3=O)nc12 | -45.3* | -1.0 | 18.8 | 7.5 | 2.8
CC(C)N(Cc1ccccc1)C(=O)c1cc2ccc3cccnc3c2[nH]1 | -34.3* | 0.8 | -9.1 | 3.9 | 5.7
CC1(C)CC(NS(=O)(=O)c2ccc3ccccc3c2)CC(C)(C)N1 | -5.3 | 0.0 | 0.9 | -2.5 | 3.4
O=c1cc(-c2ccccc2)nc2c(-c3ccccc3)c(C(F)(F)F)[nH]n12 | -31.2* | 0.1 | -11.2 | -9.8 | -1.2
COc1cccc(N2CCN(C(=O)c3cc4c(=O)n(Cc5ccco5)ccc4nc3C)CC2)c1 | -11.8 | -0.6 | 14.7 | -4.4 | 12.7
COc1cc(Cl)c(C)cc1NC(=O)CSc1cc(-c2ccccc2)nc(C)n1 | -7.5 | 0.6 | -3.3 | -2.2 | 1.6
O=C(NCCCN1CCN(c2ccccc2F)CC1)Nc1ccccc1[N+](=O)[O-] | -53.8* | -0.4 | 1.6 | -13.8 | 7.9
COc1ccccc1C1NC(=O)NC(C)=C1C(=O)OCc1ccccc1 (centres undefined) | 2.2 | -0.5 | -0.9 | -14.7 | 0.3
CCCCCCCCCCCCCCCC[N+](C)(C)CC | -25.2 | 0.0 | -8.8 | -7.2 | 41.4*
CN1CCCC(CC2c3ccccc3Sc3ccccc32)C1 (centres undefined) | -40.5* | 5.1 | -0.7 | -1.1 | 53.4*
Cc1cc(Nc2ccccc2C)nc(-n2nc(C)cc2C)n1 | 9.3 | -0.3 | 0.6 | 0.7 | 1.8
Cc1ccc(NC(=O)CS(=O)CC(=O)N2CCN(c3ccccc3)CC2)cc1 (centres undefined) | 12.4 | -0.2 | 31.2* | -1.8 | 7.1
CC(NC(=O)COC(=O)C1CC2CCCC(C1)C2=O)c1ccccc1 (centres undefined) | 6.1 | -0.3 | -3.1 | 0.2 | 3.2
COc1cccc(-c2nn(-c3ccccc3)cc2C(=O)O)c1 | 6.2 | 0.0 | -1.9 | -3.1 | 4.3
Cc1ccc(C)c(NC(=O)C(=O)NCCc2csc(-c3ccc(C(F)(F)F)cc3)n2)c1 | 15.6 | 0.6 | -0.3 | -2.0 | -0.1
COc1ccc(-n2ncc(C(=O)N3CCN(c4cc(C)ccc4C)CC3)c2C2CCN(C(=O)OC(C)(C)C)CC2)cc1 | -31.0* | 0.5 | 3.5 | -5.8 | 1.0
O=C(Nc1ccc(Br)c(Cl)c1)c1ccc(C(=O)Nc2ccc(Br)c(Cl)c2)cc1 | 5.9 | -0.8 | 3.7 | -1.1 | 5.8
